Data as given in PubChem BioAssay (NCI).
About 83,000 compounds went through this panel and 20% of them were active in at least one assay; those are over-represented in the sample as a whole.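 How to read the values: 0–100, growth inhibition (40 = 60% inhibited); 0, no net growth; -100 to 0, cell death (-40 = 40% of starting cells died; -100 = all dead).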 Unmarked numbers belong to inactive results. Active and inactive are the calls of the source. Rule for the calls: active = growth percent below 10; inactive = the rest.

Tests used:
Assay in all cases: NCI-60 one-dose screen, 48 h (100 = growth as untreated, 0 = no growth, -100 = all killed)
Settings in all cases: 10 µM unless noted
NCI-H23 lung = tested on: NCI-H23 lung
NCI-H226 lung = tested on: NCI-H226 lung
NCI-H322M lung = tested on: NCI-H322M lung
HOP-62 NSCLC = tested on: HOP-62 NSCLC
NCI-H460 lung = tested on: NCI-H460 lung
HOP-92 NSCLC = tested on: HOP-92 NSCLC
NCI-H522 lung = tested on: NCI-H522 lung
A549/ATCC NSCLC = tested on: A549/ATCC NSCLC
786-0 renal = tested on: 786-0 renal
COLO 205 colon = tested on: COLO 205 colon

Row | SMILES | growth (NCI-H23 lung) | growth (NCI-H226 lung) | growth (NCI-H322M lung) | growth (HOP-62 NSCLC) | growth (NCI-H460 lung) | growth (HOP-92 NSCLC) | growth (NCI-H522 lung) | growth (A549/ATCC NSCLC) | growth (786-0 renal) | growth (COLO 205 colon)
1 | Cc1cc2nc3ccc(N=Nc4ccc(N(C)C)cc4)cc3n(-c3ccccc3)c-2cc1=N | -45.8% (active) | -81.3% (active) | -96.6% (active) | -55.9% (active) | -58.1% (active) | -70.3% (active) | -73.8% (active) | -75.4% (active) | -61.9% (active) | -86.8% (active)
2 | CC1Cc2c(ncn3c(-c4ccc(F)cc4)nnc23)N(C)c2ccccc21 (stereo not given) | 73.4% | 33.2% | 2.19% (active) | 59.5% | 5% (active) | 35.9% | 63% | 16.3% | 29.9% | 43.6%
3 | COc1ccc(C2C(C#N)=C(N)Oc3c2sc2c(C)cccc32)cc1 (stereo not given) | 18.2% | 13.5% | 48.2% | 40.8% | 7.35% (active) | 80% | 21.5% | 28.4% | 27.8% | 0.625% (active)
4 | COc1c(B(O)O)cc(F)cc1-c1nc2ccc3[nH]ncc3c2c2c1CCCC2 | 0.235% (active) | 8.89% (active) | 14.2% | 16.1% | 5.46% (active) | 19.7% | 13.1% | 15% | 1.01% (active) | -3.77% (active)
5 | COc1cc(-c2nc3sccn3c2-c2ccnc(NCCCNS(=O)(=O)c3ccc(F)cc3)n2)ccc1F | 52.6% | 52.1% | 102% | 90.2% | 79.5% | 79.4% | 47.7% | 83.2% | 96.7% | 56.9%
6 | O=C(/C=C/c1sc(Cl)nc1Cl)c1ccc(F)cc1 | 94% | 96.4% | 100% | 95.6% | 102% | 96.9% | 86.6% | 98.4% | 95.8% | 75.6%
7 | COc1ccc(C(=O)N=Nc2c(O)n(C)c3ccccc23)cc1 | 85.3% | 91.1% | 94.4% | 97.6% | 94% | 86.1% | 91.5% | 105% | 106% | 106%
8 | CC(=O)N1CCN(c2ccc(OCC3CO[C@](Cn4ccnc4)(c4ccc(Cl)cc4Cl)O3)cc2)CC1 (stereo not given in full) | 78.3% | 58.7% | 93.6% | 74.4% | 96.4% | 61.4% | 82.4% | 85.2% | 77.6% | 86.9%
9 | O=C(N/N=C/[C@H](O)[C@H](O)[C@H](O)CO)c1ccc(NC(=O)c2cccnc2)cc1 | 101% | 105% | 105% | 97.5% | 104% | 103% | 92.7% | 99.8% | 105% | 112%
10 | c1ccc(OCc2nnc(-c3ccc(Oc4ccccc4)cc3)o2)cc1 | 94.2% | 93.7% | 106% | 86.4% | 104% | 84.6% | 86.8% | 96% | 99.1% | 104%
11 | NCCOc1ncccc1/C=C1\c2ccccc2-c2ccc(C(F)F)cc21 | 42.3% | 61.8% | 98.8% | 39.9% | 9.8% (active) | 49.6% | 79% | 20.9% | 56.4% | 48.9%
12 | COc1ccc(C(=O)/C=C/c2sc(Cl)nc2Cl)cc1 | 8.44% (active) | 40.7% | 93.1% | 68.3% | 29.5% | 32.8% | 19.1% | 78.1% | 18.5% | 1.55% (active)
13 | COc1ccc2c(c1)C(C)Cc1c(ncnc1-n1c(C)nc3ccccc31)N2C (stereo not given) | 30.2% | 63.7% | 39.5% | 33.6% | 7.77% (active) | -4.69% (active) | 20.9% | 35.2% | 29.2% | -11.3% (active)
14 | NC1=NC(c2cccc(Br)c2)c2sc3ccc(Cl)cc3c2N1 (stereo not given) | 86.3% | 78.4% | 89.6% | 91.5% | 98.6% | 96.7% | 87.8% | 98% | 94.8% | 100%
15 | CCCSc1nc2ccc(C)cc2cc1/C=[N+](\[O-])c1ccccc1 | 42.1% | 70.8% | 90.9% | 25.5% | 96.7% | 19.2% | 72.8% | 95.4% | 34.6% | 101%
16 | O=c1[nH][n+](-c2ccc(Br)cc2)no1 | 88.8% | 72.5% | 72.2% | 75.5% | 28.3% | 84.1% | 49.3% | 48.1% | 59% | 56.2%
17 | O=C(Cc1ccc(F)c(Cl)c1)Nc1cc(C2(C(F)(F)F)CC2)nn1Cc1ccccc1 | 55.3% | 43.2% | 89.6% | -32.7% (active) | 79% | -19.5% (active) | 58.2% | 60.3% | 34.6% | 66.3%
18 | S=C(c1cccs1)N1CCN(c2cccc(Cl)c2)CC1 | 99.2% | 92.7% | 122% | 102% | 105% | 81.7% | 81.1% | 87.6% | 85.4% | 107%
19 | C[C@H](C(=O)Nc1ccc(S(N)(=O)=O)cc1)S(=O)(=O)c1ccccc1 | 94.3% | 98% | 108% | 87.6% | 108% | 94% | 90.7% | 102% | 101% | 107%
20 | COc1cc2cc(Oc3ccc(NC(=O)Nc4ccc(Cl)c(C(F)(F)F)c4)cc3)c(C)nc2cc1OCCN1CCOCC1 | 10.5% | 34.9% | 61.1% | 27.6% | 8.67% (active) | 20.5% | 20.7% | 12.7% | 29.2% | -28.3% (active)
21 | CCOC(=O)c1c2c(n(-c3ccc(C#N)cc3)c1-c1ccccc1)C=CCC2 | 89.3% | 96.5% | 91.6% | 83.3% | 98.9% | 98.4% | 72.1% | 91.1% | 101% | 87.2%
22 | N#CC1=C(N)Oc2c(sc3c(Br)cccc23)C1c1ccc(Br)cc1 (stereo not given) | 20.4% | 57.1% | 42.3% | 22% | 6.62% (active) | 34.7% | -7.13% (active) | 25.5% | 17.1% | -49.5% (active)
23 | N[C@@H](Cc1ccccc1)[C@@H](O)C(=O)NCc1ccc(F)cc1 | 106% | 103% | 104% | 119% | 103% | 94.9% | 95.9% | 104% | 98.5% | 111%
24 | CCOC(=O)c1sc2ncc(-c3ccc(OC)cc3)n2c1C | 85.9% | 84.3% | 97.3% | 91.4% | 103% | 92.6% | 74.7% | 104% | 106% | 105%
25 | Cc1nn(-c2ccccc2)c2c1N=c1s/c(=C\c3ccc(C(F)(F)F)cc3)c(=O)n1CN2 | 51.1% | 61% | 75.7% | 87.7% | 53.8% | 56.4% | 40.5% | 5.73% (active) | 73.2% | 85.6%
